From PubChem BioAssay (NCI) come the findings set out here.

This is part of a sample that, as a whole, favours compounds with a hit. Of some 79,000 tested, about 15% had one in any assay. Unmarked numbers belong to inactive results. Calls of active or inactive are those of the source. No stated cut-off is given here; in the data, active means growth inhibition above about 70%; inactive means the rest.

This experiment is described as follows: NCI Yeast Anticancer Drug Screen. Data for the mlh1 strain (AID 171).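 Further: 0% = growth of vehicle-treated control cultures of the same strain.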 The settings on record: S. cerevisiae mlh1 strain growth inhibition, stronger effect = higher value. The protocol:
Growth inhibition of yeast strains with defined genetic alterations is measured as a screen for potential anti-cancer activity. Selected strains with alterations in DNA damage repair or cell cycle control were exposed to compounds and growth inhibition was measured relative to vehicle treated controls. The strain used in this assay is mlh1

In the case of `CC(=O)C1=C(O)C2(C)c3c(O)c(C)c(O)c(C(C)=O)c3OC2(Sc2ccccc2)CC1=O` (stereo not given), the growth inhibition runs as follows: (at 1.2 µM) 3%; (at 3.7 µM) 23%; (at 11.0 µM) 25%; (at 33.0 µM) 38%; (at 100.0 µM) 83% (active).
The like results for `N#C/C(=C1C=C(Br)/C(=N\O)C=C\1Cl)c1cccc2ccccc12` were, in that order, -37%, -11%, 58%, 79% (active) and 94% (active).
As to `COc1ccc(S(=O)(=O)N/N=C\c2cc([N+](=O)[O-])cc(I)c2O)c(OC)c1OC`, the growth inhibition runs as follows: (at 1.2 µM) 0%; (at 3.7 µM) -8%; (at 11.0 µM) 0%; (at 33.0 µM) 29%; (at 100.0 µM) 88% (active).
With `COc1cccc(C(c2cc3c(cc2O)OCO3)N2CCOCC2)c1OC` (stereo not given), the growth inhibition is -3% (at 1.2 µM); -1% (at 3.7 µM); 4% (at 11.0 µM); 7% (at 33.0 µM); 32% (at 100.0 µM).
The like results for `COc1cc(NCc2ccc3nc(N)nc(N)c3c2C)cc(OC)c1OC` were, in that order, -4%, -6%, -5%, 5% and 56%.
The like results for `CCN1/C(=C/c2ccc3ccccc3[n+]2CC)C=Cc2ccccc21` were, in that order, -27%, -15%, 41%, 97% (active) and 97% (active).
The like results for `CN(NC(=O)/C(=C/c1ccc(O)cc1)NC(=O)c1ccccc1)c1ccnc2cc(Cl)ccc12` were, in that order, 1%, 4%, 21%, 64% and 81% (active).
On to `CNc1nc(C)nc2c1cnn2-c1ccc([N+](=O)[O-])cc1`, for which the growth inhibition was -5% (at 1.2 µM); -1% (at 3.7 µM); 0% (at 11.0 µM); -1% (at 33.0 µM); -1% (at 100.0 µM).
